Experimental findings from PubChem BioAssay AID828 (The Scripps Research Institute Molecular Screening Center, 2007) are described below.

Among all 140,000 compounds or so, about 550 (0.39%) were called active. Many of the other results were omitted from the sample, so actives are more common in it than they were. Unmarked numbers belong to inactive results. Cut-off read from the data, not from the text of the source: active = inhibition above about 27%; inactive = the rest.

In this experiment the target is Galanin receptor type 2 (Homo sapiens) (UniProt O43603). Description: GALR2 antagonists in receptor-expressing cells, primary screen (AID 828).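 Note: cells stimulated with galanin 1-16 at roughly its EC80; 0% = agonist challenge control and 100% = basal control without agonist.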 As to conditions: antagonist mode, at 4 µM, stronger effect = higher value.
Chain of Galanin receptor type 2 (Homo sapiens) (O43603 whole entry, looked up): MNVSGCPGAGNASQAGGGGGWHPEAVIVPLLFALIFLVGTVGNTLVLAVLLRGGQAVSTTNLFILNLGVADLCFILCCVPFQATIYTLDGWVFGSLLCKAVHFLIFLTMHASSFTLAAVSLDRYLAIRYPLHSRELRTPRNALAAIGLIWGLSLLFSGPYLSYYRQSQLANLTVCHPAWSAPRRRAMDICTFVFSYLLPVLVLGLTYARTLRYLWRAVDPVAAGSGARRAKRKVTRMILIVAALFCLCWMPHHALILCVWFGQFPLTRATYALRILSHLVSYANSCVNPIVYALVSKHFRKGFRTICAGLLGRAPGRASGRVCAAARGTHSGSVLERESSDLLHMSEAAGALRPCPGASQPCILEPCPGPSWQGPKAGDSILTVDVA
The inhibition is the change of the read-out against control, counted positive when it falls. As for `COc1ccc(C)cc1S(=O)(=O)N(CC(=O)Nc1cccc([N+](=O)[O-])c1)c1ccc(C)cc1`, the inhibition was -2.05%.

Take `COC(=O)c1ccccc1SC1CC(=O)N(c2cccc(C)c2)C1=O` (stereo not drawn): the inhibition is 10.2%.

On to `CC(C)(C)N(Cc1ccccc1)C(=O)COC(=O)CCc1c[nH]c2ccccc12`, for which the inhibition was 1.11%.

`Cc1ccc(NC(=O)NC(=O)N(C2CCCCC2)S(=O)(=O)c2ccccc2)cc1`: the inhibition is 1.91%.

`O=C(CC1SC(=Nc2ccccc2)N(Cc2ccccn2)C1=O)Nc1cccc(Cl)c1` (stereo not drawn): the inhibition was -2.96%.

Consider `CC1CN(C(=S)SCC(=O)c2ccccc2)CC(C)O1` (stereo not drawn), for which the inhibition was -1.6%.

Consider `O=C(CNC(=O)OCc1ccccc1)Oc1cc2oc(=O)cc(-c3ccccc3)c2cc1Cl`, for which the inhibition is 31.1% (active).

Turning to `Cc1ccc(NC(=O)Cn2nc(C)c3ccccc3c2=O)c(C)c1`, the inhibition was 8.82%.

Consider `CSc1ccccc1-c1nnc(-c2ccc(Cl)cc2)o1`, for which the inhibition was 14.1%.

Consider `O=C(N/N=C/c1ccccn1)C12CC3CC(CC(C3)C1)C2`, for which the inhibition is -0.89%.

As for `C=CCNC(=S)NNC(=O)c1ccc(Br)o1`, the inhibition is 0.37%.

As to `CCCN(CCC)c1c([N+](=O)[O-])c(=O)oc2ccccc12`, the inhibition is 7.9%.

In the case of `COc1ccc(NS(=O)(=O)c2ccc(NC(=S)NC(=O)/C=C/c3ccc(C)cc3)cc2)nn1`, the inhibition was 7.84%.

On to `COc1ccc(/C=C/C(=O)Nc2ccc(C34CC5CC(CC(O)(C5)C3)C4)cc2)cc1OC`, for which the inhibition is 27.3% (active).

On to `CCCOC(=O)c1c(NC(=O)c2cnn3c2NC(c2ccccc2)CC3C(F)(F)F)sc2c1CCCC2` (stereo not drawn), for which the inhibition is -6.74%.

In the case of `CCCCN(C)CCC(=O)Nc1ccc(Cl)cc1`, the inhibition was 9.01%.

Turning to `O=C(CSC(=S)N1CCOCC1)c1ccccc1`, the inhibition was 5.48%.

On to `NS(=O)(=O)c1ccc(NC(=O)COC(=O)C2(c3ccc(F)cc3)CCCC2)cc1`, for which the inhibition was 10.9%.

As for `CCCCc1ccc(NC(=S)N2CCCC(CO)C2)cc1` (stereo not drawn), the inhibition is -8.34%.

For the compound `O=C(NCCc1ccccc1)C1CCC(Cn2c(=O)c3ccccc3n(Cc3cccnc3)c2=O)CC1` (stereo not drawn), the inhibition is -3.73%.

On to `O=C(Nc1ccc(Cl)cc1)c1ccsn1`, for which the inhibition was 12.1%.

Take `CNC(=O)/C(C#N)=C/c1c(F)cccc1Cl`: the inhibition was 20.6%.

`Cc1cc(C)cc(NS(=O)(=O)c2ccc(Oc3ncc(C(F)(F)F)cc3Cl)cc2)c1`: the inhibition is -0.6%.
